Results: PubChem BioAssay (NCATS)
Results filed as inconclusive are left out. Unmarked numbers belong to inactive results. Active and inactive are the calls of the source. Calls follow the shape of the dose curve; as a rule, active = well fitted inhibition curve with a large enough effect; inconclusive = small, poorly fitted or top-dose-only effect; inactive = no such curve, though single readings can be large or run the other way. Where a SMILES comes first, the peptide text is derived from it. [ ]: non-standard residue; d: D form. ξ: configuration not given here. ξPhe(βξ-Me) = CC(c1ccccc1)C(N)C(=O)O; GABA = NCCCC(=O)O

Test system: Zika virus NS2B-NS3 protease (linked construct)
Experiment: Primary screen NINDS Rhodamine qHTS for Zika virus inhibitors (AID 1347160); also: nearly all actives have a fitted effect of over 55% in size
Details: purified NS2B-NS3 protease, Rhodamine110 substrate fluorescence; series mostly up to 57.1 µM; activity change, negative = inhibition: at the top concentration
Summary of the method: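 In 10 mM Tris-HCl pH 8.0 containing 0.01% Tween 20, linked NS2B-NS3 protease (25 nM final) is exposed to test compounds for 15 min. Cleavage of 1.5 microM Rhodamine110 substrate is tracked by fluorescence over 15 min.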
% is scaled to controls: 0 for no effect and ±100 for the full control effect; potency is read from the fitted curve at half-maximal effect.

Structure (SMILES)	activity change, negative = inhibition	outcome	Potency
COc1cc(/C=C/C(=O)OC2CC(C)=C(C(=O)O)/C2=C/CO[C@@H]2O[C@H](CO)[C@@H](O)[C@H](O)[C@H]2O)ccc1O (some centres not stated)	-26% [at 33.1 µM]	–	–
C=C[C@@]1(C)CC(=O)C2[C@](C)(O1)[C@@H](OC(C)=O)[C@@H](O)[C@H]1C(C)(C)CCC[C@]21C (some centres not stated)	6.34% [at 15.1 µM]	–	–
C[C@H]1[C@H](C)CC[C@]2(C(=O)O[C@@H]3O[C@H](CO)[C@@H](O)[C@H](O)[C@H]3O)CC[C@]3(C(=O)O)C(=CCC4[C@@]5(C)CC[C@H](O[C@@H]6O[C@H](CO)[C@@H](O)[C@H](O)[C@H]6O)C(C)(C)C5CC[C@]43C)[C@H]12 (some centres not stated)	-20% [at 15.1 µM]	–	–
COc1ccc(C[C@H](N)C(=O)N[C@H]2[C@@H](O)[C@H](n3cnc4c(N(C)C)ncnc43)O[C@@H]2CO)cc1	–	inactive	–
CC1CCC2C(C(=O)O)=CC3CC(C)(C)CC132 (configuration not stated)	–	–	25.1 µM (active)
CC[C@@H](c1ccc(F)c(F)c1)n1c(C(=O)OC)c(-c2ccno2)[nH]c1=S	-23.8%	–	–
CC(C)CC1NC(=O)C(C(C)c2ccccc2)NC(=O)C(C(C)C)NC(=O)C(C)NC(=O)CCCNC(=O)C(Cc2c[nH]c3ccccc23)NC(=O)C(C)NC1=O (stereo not drawn) (cyclo([GABA]AV[ξPhe(βξ-Me)]LAW); configuration not given here)	-18% [at 15.1 µM]	–	–
CC(C)C1(O[C@@H]2O[C@H](CO)[C@@H](O)[C@H](O)[C@H]2O)CC=C(CO)CC1 (some centres not stated)	-16.8% [at 33.1 µM]	–	–
C=C(C)[C@H]1C[C@@H](O)C(=C)CC[C@@H](O)C(=C)[C@@H](O)C1	–	inactive	–
CCc1c(CC(N)=O)c2cc(OCCCP(=O)(O)O)ccc2n1Cc1ccccc1	-23.3%	–	–
C=C1CCC2C(OC(=O)C2(O)COC(C)=O)C2C(=C)C(O)CC12 (configuration not stated)	-5.88% [at 33.1 µM]	–	–
CCn1cc(C2=NOC(C(=O)Nc3c(C)n(C)n(-c4ccccc4)c3=O)C2)c(C)n1 (configuration not stated)	28.3%	–	–
NCCCC[C@H](NC(=O)[C@@H]1Cc2ccccc2CN1C(=O)CCC(=O)c1ccccc1)C(=O)NCC(c1ccccc1)c1ccccc1	109%	–	–
C[C@@H]1O[C@@H](O[C@H]2[C@H](O[C@H]3[C@H](O[C@H]4CC[C@@]5(CO)C(CC[C@]6(C)C5CC=C5C7CC(C)(C)C[C@@H](O)[C@]7(C)CC[C@]56C)C4(C)C)O[C@H](C(=O)O)[C@@H](O)[C@@H]3O)OC[C@@H](O)[C@@H]2O)[C@H](O)[C@H](O)[C@H]1O (some centres not stated)	-8.64% [at 15.1 µM]	–	–
CC1=CC(=O)C2C(C)(C)CCCC2(C)C12CCC1(COC(=O)C1)O2 (configuration not stated)	-13.2% [at 33.1 µM]	–	–
COc1cc(C(O)C(CO)Oc2ccc(CCCO[C@@H]3O[C@@H](C)[C@H](O)[C@@H](O)[C@H]3O)cc2OC)ccc1O (some centres not stated)	-23.8% [at 33.1 µM]	–	–
CC(=O)O[C@@H]1[C@H]2[C@@H](OC(=O)c3ccccc3)[C@@H](C)C[C@]2(O)[C@H](OC(C)=O)[C@@]2(C)[C@@H]3CC(C)(C)C(=O)[C@]3(OC(C)=O)C[C@@]12C	-5.8% [at 15.1 µM]	–	–
